Test results taken from PubChem BioAssay (Tox21).
“And” between values parts separate entries of the source, which are not always exact repeats. Equal values may be shown once. Records with an inconclusive call do not appear. A call without a number means that no potency is given here. More than one record can exist for a structure, and the calls need not agree. The source made the active and inactive calls. Unless noted, calls follow the shape of the dose curve; as a rule, active = well fitted curve in the direction sought with a large enough effect in the repeat runs; inconclusive = weak or mixed curves; inactive = no such curve, though single readings can be large; an effect the other way counts as inactive or inconclusive.

Experiments:
[1] = qHTS assay to identify small molecule agonists of H2AX - cell viability counter screen (AID 1224847; calls by dose curve; also: nearly all actives have a fitted effect of over 30% in size; also: potency is read from the fitted curve at half-maximal effect)
Outline: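 Read-out: CellTiter-Glo luminescence, 30 min RT. Cells: wild-type CHO-K1, 1000/well, 10% FBS, plated overnight at 37C. Treatment: 15 concentrations, 3 hr, 37C, 0.76% DMSO.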

[2] = qHTS assay to identify small molecule agonists of the estrogen related receptor (ERR) signaling pathway from Tox21 library (AID 1224849; calls by dose curve; also: nearly all actives have a fitted effect of over 15% in size); conditions: ERR reporter cell line, ONE-Glo luciferase, 18 h; at 92.4 µM (top of the series)
Outline: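 Cells carrying the ERR reporter were plated and allowed to settle for 6 h, exposed to library compounds for 18 h at 37 C, then lysed with ONE-Glo and luminescence measured.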

[3] = qHTS RealTime-Glo MT Cell Viability Assay in HepG2 cells - 24 hour (AID 1224867); also: nearly all actives have a fitted effect of over 50% in size
Outline: (§1)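 HepG2 cells (600/well) were dispensed with RealTime-Glo reagents, incubated 5 h at 37 °C, then treated with compounds in DMSO for up to 40 h. Nonlytic NanoLuc luminescence reflecting viable cells was read at each stated time point.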

[4] = qHTS RealTime-Glo MT Cell Viability Assay in HEK293 cells - 32 hour (AID 1224868); also: top concentration of the series differs between compounds; nearly all actives have a fitted effect of over 50% in size
Outline: (§2)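 HEK293 cells seeded with NanoLuc/prosubstrate reagent, rested 5 h at 37 C, then dosed and kept at 37 C up to 40 h. Nonlytic real-time luminescence from viable cells read at 0, 8, 16, 24, 32 and 40 h.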

[5] = A CellTox Green Cytotoxicity Assay to monitor cytotoxicity in HEK293 cells - 0 hour (AID 1224869); also: nearly all actives have a fitted effect of over 50% in size
Outline: (§3)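 Cells (HEK293, 600/well) and dye reagent are dispensed together. After 5 h at 37 C, 23 nL compound is pinned in. Plates stay at 37 C for 40 h with fluorescence read at 0h, 8h, 16h, 24h, 32h and 40h.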

[6] = qHTS RealTime-Glo MT Cell Viability Assay in HepG2 cells - 40 hour (AID 1224870); also: nearly all actives have a fitted effect of over 50% in size
Outline: (§4)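 HepG2 cells (600/well) mixed with RealTime-Glo MT reagent, settled 5 h at 37 C/5% CO2 before compound addition. Nonlytic NanoLuc luminescence from viable-cell prosubstrate reduction read repeatedly during 40 h treatment at 37 C.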

[7] = A CellTox Green Cytotoxicity Assay to monitor cytotoxicity in HEK293 cells - 40 hour (AID 1224871); also: nearly all actives have a fitted effect of over 45% in size; also: potency is read from the fitted curve at half-maximal effect
Outline: as §3

[8] = qHTS RealTime-Glo MT Cell Viability Assay in HEK293 cells - 16 hour (AID 1224872)
Outline: as §2

[9] = qHTS RealTime-Glo MT Cell Viability Assay in HepG2 cells - 8 hour (AID 1224873); also: nearly all actives have a fitted effect of over 55% in size
Outline: as §4

[10] = qHTS RealTime-Glo MT Cell Viability Assay in HEK293 cells - 40 hour (AID 1224874); conditions: RealTime-Glo luminescence; max response: stronger effect = lower value; also: nearly all actives have a fitted effect of over 50% in size
Outline: (§5)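 Real-time viability in HEK293: signal arises when living cells convert a prosubstrate for NanoLuc in the medium, so luminescence tracks viable cell number. Compound (23 nL, DMSO) added 5 h post-seeding; kinetic reads at 0–40 h, 37 C.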

[11] = A CellTox Green Cytotoxicity Assay to monitor cytotoxicity in HEK293 cells - 24 hour (AID 1224875); also: nearly all actives have a fitted effect of over 45% in size
Outline: as §3

[12] = qHTS RealTime-Glo MT Cell Viability Assay in HepG2 cells - 32 hour (AID 1224877); also: nearly all actives have a fitted effect of over 55% in size
Outline: as §1

[13] = A CellTox Green Cytotoxicity Assay to monitor cytotoxicity in HepG2 cells - 24 hour (AID 1224878); also: nearly all actives have a fitted effect of over 45% in size
Outline: (§6)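 Cells and non-lytic dye reagent are dispensed together (600 HepG2 cells/well) and incubated 5 h before DMSO compound transfer. Kinetic fluorescence is then recorded in the same wells during 40 h at 37 C.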

[14] = A CellTox Green Cytotoxicity Assay to monitor cytotoxicity in HepG2 cells - 40 hour (AID 1224879); also: nearly all actives have a fitted effect of over 40% in size
Outline: as §6

[15] = qHTS RealTime-Glo MT Cell Viability Assay in HEK293 cells - 0 hour (AID 1224880); also: top concentration of the series differs between compounds; nearly all actives have a fitted effect of over 45% in size
Outline: as §5

[16] = A CellTox Green Cytotoxicity Assay to monitor cytotoxicity in HepG2 cells - 0 hour (AID 1224882); also: nearly all actives have a fitted effect of over 35% in size
Outline: as §6

[17] = A CellTox Green Cytotoxicity Assay to monitor cytotoxicity in HepG2 cells - 32 hour (AID 1224883); also: nearly all actives have a fitted effect of over 50% in size
Outline: as §6

[18] = A CellTox Green Cytotoxicity Assay to monitor cytotoxicity in HEK293 cells - 8 hour (AID 1224884); also: nearly all actives have a fitted effect of over 35% in size
Outline: as §3

[19] = A CellTox Green Cytotoxicity Assay to monitor cytotoxicity in HepG2 cells - 16 hour (AID 1224876); also: nearly all actives have a fitted effect of over 45% in size
Outline: as §6

[20] = A CellTox Green Cytotoxicity Assay to monitor cytotoxicity in HEK293 cells - 32 hour (AID 1224881); also: nearly all actives have a fitted effect of over 40% in size
Outline: as §3

| SMILES | Potency [1] | activity change, positive = activation [2] | outcome [3] | Potency [4] | outcome [5] | outcome [6] | Potency [7] | Potency [8] | outcome [9] | max response [10] | Potency [11] | outcome [12] | Potency [13] | Potency [14] | Potency [15] | outcome [16] | Potency [17] | outcome [18] | Potency [19] | Potency [20] |
| --- | --- | --- | --- | --- | --- | --- | --- | --- | --- | --- | --- | --- | --- | --- | --- | --- | --- | --- | --- | --- |
| CCc1cccc(C)c1N | inactive | -1.49% (inactive) | inactive | inactive | inactive | inactive | inactive | inactive | inactive | 1.23% (inactive) and 1.97% (inactive) | inactive | inactive | inactive | inactive | inactive | inactive | inactive | inactive |  |  |
| CC1=C(C)S(=O)(=O)CCS1(=O)=O | inactive | 10.9% (inactive) | inactive |  | inactive |  | inactive | inactive | inactive |  | inactive | inactive | inactive | inactive | inactive | inactive | inactive | inactive | inactive | inactive |
| CCC(O)OCCCOC (stereo not drawn) | inactive | 1.37% (inactive) and 8.84% (inactive) | inactive | inactive | inactive |  | inactive | inactive | inactive | 1.35% (inactive) and 16.2% (inactive) | inactive | inactive | inactive | inactive | inactive | inactive | inactive | inactive | inactive | inactive |
| c1ccc2c(c1)ccc1ccccc12 | inactive | -34.9% (inactive) and -32.3% (inactive) | inactive | inactive | inactive | inactive |  | inactive | inactive | -10.3% (inactive) |  | inactive | inactive | inactive | inactive | inactive | inactive | inactive |  |  |
| CN(C)CCCN | inactive | 5.71% (inactive) and 0.874% (inactive) | inactive | inactive | inactive | inactive | inactive | inactive | inactive | -0.421% (inactive) and -3.46% (inactive) | inactive | inactive | inactive | inactive | inactive | inactive | inactive | inactive |  |  |
| OCCOCCOCCO | inactive | -2.92% (inactive) and 6.58% (inactive) | inactive | inactive | inactive | inactive | inactive | inactive | inactive | -0.565% (inactive) and 3.8% (inactive) | inactive | inactive | inactive | inactive | inactive | inactive | inactive | inactive | inactive | inactive |
| COc1ccc(Nc2ccccc2)c(C)c1 | inactive and 101 µM (active) | -0.657% (inactive) | inactive | inactive | inactive | inactive | inactive and 43.6 µM (active) | inactive |  |  | inactive | inactive | inactive | inactive | inactive | inactive | inactive | inactive | inactive |  |
| O=C(O)c1ccccc1C(c1ccc(O)cc1)c1ccc(O)cc1 | inactive | 4.92% (inactive) and 4.34% (inactive) | inactive | inactive | inactive | inactive | inactive | inactive | inactive | 2.57% (inactive) and 12.8% (inactive) | inactive | inactive | inactive | inactive | inactive | inactive | inactive | inactive | inactive |  |
| CCCCCCCCCCCCCCCO | inactive | -0.174% (inactive) | inactive | inactive | inactive |  | inactive | inactive |  | 0.0156% (inactive) | inactive | inactive | inactive | inactive | inactive | inactive | inactive | inactive |  | inactive |
| CC(=O)CC(=O)Nc1ccccc1C | inactive | 1.06% (inactive) and 1.9% (inactive) | inactive | inactive | inactive | inactive | inactive | inactive | inactive | -0.0445% (inactive) and -13.2% (inactive) | inactive | inactive | inactive | inactive | inactive | inactive | inactive | inactive |  | inactive |
| O=c1[nH]nnc2ccccc12 | inactive | 5.04% (inactive) and -0.708% (inactive) | inactive | inactive | inactive |  | inactive | inactive |  | 2.18% (inactive) and -25.5% (inactive) | inactive | inactive | inactive | inactive | inactive | inactive | inactive | inactive | inactive | inactive |
| COS(C)(=O)=O | inactive | 1.76% (inactive) and -2.76% (inactive) | inactive | inactive | inactive |  | inactive | inactive |  | 0.0927% (inactive) and -3.51% (inactive) | inactive | inactive | inactive | inactive | inactive | inactive | inactive | inactive |  | inactive |
| Nc1ccccc1[N+](=O)[O-] | inactive | 9.45% (inactive) and 1.58% (inactive) | inactive | inactive | inactive |  | inactive | inactive | inactive |  | inactive | inactive | inactive | inactive | inactive | inactive | inactive | inactive | inactive | inactive |
